DAT uptake mod = human DAT dopamine uptake with cocaine, either direction | AID 449768 | LLC-PK1 hDAT cells, [14C]-dopamine uptake with cocaine IC80; actives deviate in either direction | actives 1.3% (n = 110,000) | Q01959 | B-score at 10 µM;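 active = Z score or B-score, a plate-position-corrected score, falls beyond the plate's 99.7% confidence bounds, in either direction; inactive = both scores lie inside the 99.7% bounds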;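 note: scored against the spread of the other compound wells on the same plate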
D1 mod = D1 dopamine receptor (human) allosteric modulation; P21728; HEK293 D1, CRE-luciferase, dopamine EC30 potentiation; actives deviate in either direction; B-score at 10 µM; actives 5.9% (n = 58,000); AID 641;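 active = luminescence count or its row- and column-corrected plate score outside the 99.7% band of the plate's sample wells, on either side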
ROCK2 inh = blocks human Rho kinase 2 activity. O75116. inhibition, % at 6 µM. actives 0.35% (n = 60,000). AID 604. purified ROCK2, Kinase-Glo ATP depletion luminescence;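 active = inhibition above the screen-wide mean inhibition plus 3 SD, cut at about 18% in these data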;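 note: plate controls were DMSO wells for no effect and Y-27632 control wells after no-enzyme background subtraction for full effect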
Target sequence (O75116 whole entry, looked up): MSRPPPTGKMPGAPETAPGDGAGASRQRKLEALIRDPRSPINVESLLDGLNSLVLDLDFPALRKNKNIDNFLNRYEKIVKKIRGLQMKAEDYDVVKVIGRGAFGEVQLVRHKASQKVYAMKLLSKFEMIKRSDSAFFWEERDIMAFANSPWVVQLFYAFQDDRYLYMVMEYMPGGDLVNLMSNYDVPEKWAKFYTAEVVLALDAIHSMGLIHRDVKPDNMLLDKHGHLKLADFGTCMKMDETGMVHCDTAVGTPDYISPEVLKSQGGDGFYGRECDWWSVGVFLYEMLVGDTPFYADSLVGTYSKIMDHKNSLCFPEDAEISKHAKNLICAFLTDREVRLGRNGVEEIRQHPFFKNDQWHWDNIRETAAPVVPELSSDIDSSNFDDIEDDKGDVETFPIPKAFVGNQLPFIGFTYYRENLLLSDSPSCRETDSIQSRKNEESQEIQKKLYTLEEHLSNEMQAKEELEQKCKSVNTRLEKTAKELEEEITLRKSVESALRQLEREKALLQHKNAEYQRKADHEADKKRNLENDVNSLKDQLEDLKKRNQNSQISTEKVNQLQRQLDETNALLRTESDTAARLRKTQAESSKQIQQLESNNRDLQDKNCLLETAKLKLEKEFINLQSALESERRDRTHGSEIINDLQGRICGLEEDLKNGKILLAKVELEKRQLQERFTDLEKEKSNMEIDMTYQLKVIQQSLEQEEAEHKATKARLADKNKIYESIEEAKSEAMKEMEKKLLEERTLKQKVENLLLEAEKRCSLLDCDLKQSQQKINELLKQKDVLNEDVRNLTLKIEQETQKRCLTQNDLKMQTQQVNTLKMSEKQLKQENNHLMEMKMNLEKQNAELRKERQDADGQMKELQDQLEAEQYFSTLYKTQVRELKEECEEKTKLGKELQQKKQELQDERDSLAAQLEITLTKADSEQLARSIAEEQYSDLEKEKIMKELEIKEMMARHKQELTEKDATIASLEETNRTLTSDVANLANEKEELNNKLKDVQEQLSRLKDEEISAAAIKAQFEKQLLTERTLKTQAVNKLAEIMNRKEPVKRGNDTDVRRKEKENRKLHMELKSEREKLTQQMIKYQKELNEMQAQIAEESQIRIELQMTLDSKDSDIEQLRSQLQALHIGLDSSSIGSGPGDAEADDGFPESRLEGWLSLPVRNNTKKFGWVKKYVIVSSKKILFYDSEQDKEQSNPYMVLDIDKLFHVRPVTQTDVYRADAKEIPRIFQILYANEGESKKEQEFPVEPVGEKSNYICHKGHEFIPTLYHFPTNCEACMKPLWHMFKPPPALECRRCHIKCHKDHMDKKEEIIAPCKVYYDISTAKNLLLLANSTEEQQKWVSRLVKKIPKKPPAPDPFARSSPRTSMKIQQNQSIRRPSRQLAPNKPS
PKA kinase inh = PKA (human) kinase inhibition | P17612 | PKA Kemptide phosphorylation, Kinase-Glo ATP luminescence | inhibition, % at 6 µM | actives 0.1% (n = 65,000) | AID 524;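 active = inhibition above the screen-wide mean inhibition plus 3 SD, cut at about 21% in these data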
D1 PAM confirm = D1 receptor (human) allosteric modulation, confirmed; shares compounds with D1 mod; HEK293 D1 CRE-luciferase, dopamine EC30 potentiation; active compounds read high; actives 88% (n = 2,200); luminescence at 10 µM;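 active = luminescence in either of two replicates above the same-plate mean plus 3 SD of the low-dose dopamine control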
D1 ag no DA = activates D1 CRE-luciferase signal without dopamine present; shares compounds with D1 mod; HEK293 D1 CRE-luciferase, luminescence, no dopamine; active compounds read high; luminescence at 10 µM; actives 0.8% (n = 1,900); AID 646; in the data active = luminescence above about 3900
Isoprot counter = alters isoproterenol CRE-luciferase response in HEK293 cells. shares compounds with D1 mod. HEK293 D1 CRE-luciferase, isoproterenol EC30 counter-screen. calls only at 10 µM. actives 63% (n = 2,200);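 active = luminescence in either replicate above plate mean of wells with a partly effective reference agonist dose plus 3 SD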;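 note: isoproterenol raises cAMP through native beta-adrenoceptor Gs so signal bypasses D1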
Numbers without * were called inactive; i = inactive; / = no result given; + = active, no number. This is one part of a sample in which hits are shown more often than they occur.

SMILES	DAT uptake mod	D1 mod	ROCK2 inh	PKA kinase inh	D1 PAM confirm	D1 ag no DA	Isoprot counter
CCOc1nc(C)ccc1-c1noc(-c2ccco2)n1	-0.51	7.2*	1	-1	16212*	1800	+
COc1ccc(CCN(C)C(=O)CN2C(=O)c3ccccc3S2(=O)=O)cc1OC	-0.058	/	-6	0	/	/	/
CCOC(=O)Cc1c(C)nc2c(-c3cccc(Br)c3)c[nH]n2c1=O	0.99	0.17	-2	-6	/	/	/
OCc1cn(-c2ccccc2)nc1-c1ccc2c(c1)OCCO2	-1	0.045	2	3	/	/	/
CCn1c(SCC(=O)Nc2cc(C)on2)nc2c(c1=O)SC(C)C2 (stereo not given)	-1.1	6.2*	0	-2	6212*	1608	i
O=C(O)CSc1nc2ccccc2c(=O)[nH]1	-0.051	/	/	/	/	/	/
Cc1ccc(S(=O)(=O)c2cc3c(=O)n4ccccc4nc3n(Cc3ccco3)c2=N)cc1	0.83	5*	/	7	15320*	2068	+
CCCC(=O)c1ccc(N2CCN(S(=O)(=O)c3ccccc3)CC2)c(F)c1	-1.7	4.8*	7	11	4444	1352	i
Cc1cc(Nc2cccc(Cl)c2)n2ncnc2n1	/	1.2	3	10	/	/	/
c1ccc(-c2oc3ncnc(NCCN4CCOCC4)c3c2-c2ccccc2)cc1	0.59	0.45	-1	-6	/	/	/
O=C(c1cccnc1)N(Cc1ccccc1)c1ccccc1	0.47	6.8*	3	1	15108*	1816	+
C/C(=C\C(=O)OCCCCCCCCC(=O)O)C[C@@H]1OC[C@H](C[C@@H]2O[C@H]2[C@@H](C)[C@H](C)O)[C@@H](O)[C@H]1O	-0.46	/	/	/	/	/	/
CCn1c(C)c(C(C)=O)c(SC)nc1=S	-0.28	/	/	/	/	/	/
COc1ccccc1-c1nnc2n1N=C(c1ccc(O)c(O)c1)CS2	-1.8	23*	-13	1	21320*	/	+
O=C(CN1C2CCCC1CC(NC(=O)c1ccccc1)C2)Nc1nccs1 (stereo not given)	0.53	/	/	/	/	/	/
c1nc(NCC2CCCO2)c2[nH]cnc2n1 (stereo not given)	0.24	0.45	/	16	/	/	/
NC(=O)COc1ccc(NC(=O)OCc2ccccc2)cc1	-0.85	5.6*	17	8	10828*	1812	i
CCOC(=O)/C(C#N)=C\c1ccco1	-0.84	/	/	/	/	/	/
COc1cccc(C2CC(c3cccc(Br)c3)n3nc(N)nc3N2)c1 (stereo not given)	-1.3	9.3*	4	5	12600*	1776	+
COc1ccc(-n2c(SCc3ccc(C#N)cc3)nnc2-c2ccccn2)cc1	1	0.059	1	3	/	/	/
COc1ccc(N2CCN(c3nc(NCCc4ccc(OC)c(OC)c4)nc(OC)n3)CC2)cc1	0.37	2.8*	-6	-3	11472*	1500	+
CN1CCN(c2nc(-c3ccccc3)c3cc(Cl)ccc3n2)CC1	0.88	5*	6	4	11380*	1508	i
COc1ccc2[nH]c(=O)c(CN(Cc3cccs3)Cc3nnnn3C(C)(C)C)cc2c1	2.5*	5.3*	4	10	7020*	1520	i
CCC1S/C(=C(\C#N)C(N)=O)N(c2ccc(F)cc2)C1=O (stereo not given)	-1.1	5*	1	13	9908*	/	+
Cc1ccc(N=Cc2c(O)n(-c3cc(Cl)ccc3N3CCOCC3)c(=O)c3ccccc23)cc1C	0.32	/	/	/	/	/	/
SMILES	DAT uptake mod	D1 mod	ROCK2 inh	PKA kinase inh	D1 PAM confirm	D1 ag no DA	Isoprot counter
O=C(CCCc1nc2ccccc2s1)N1CCN(S(=O)(=O)c2cccs2)CC1	-0.074	4.2*	2	1	8136*	1520	i
Cc1cccc(C)c1OC(=O)CSc1nnc(-c2ccccc2O)o1	-0.45	/	/	/	/	/	/
CCCCC(=O)Nc1ccc(C(=O)N2CCC(C(=O)OCC)CC2)cc1	-1.5	/	/	/	/	/	/
Cc1ccc(S(=O)(=O)NC(C)(C)CSc2nncn2N)cc1	0.6	0.63	6	7	/	/	/
O=C(CCC(=O)Nc1nnc(C2CCCCC2)s1)NCc1cccs1	-0.78	3.8*	2	7	5740	1656	i
CCCS(=O)(=O)c1c(S(=O)(=O)CCC)c2cc(CC)ccn2c1C(=O)OC	0.87	6.5*	-16	-4	13540*	1436	+
CCOC(=O)c1ccc(N2CN=C3SCC(=O)N3C2)cc1	0.74	3.1*	0	2	5848*	1596	i
CC1CCc2sc3ncnc(N4CCOCC4)c3c2C1 (stereo not given)	-0.89	19*	5	7	14216*	1432	+
NC1=NC(c2ccc(Cl)cc2)n2c(nc3ccccc32)N1 (stereo not given)	1.7	9.1*	0	-2	11876*	1532	i
CCOc1cc2nc(-c3ccc(OC)c(OC)c3)nc(N3CCOCC3)c2cc1OC	0.88	13*	0	-5	10492*	1512	+
COc1ccc(Oc2cc(C(F)(F)F)cnc2C(N)=O)cc1	0.014	/	/	/	/	/	/
COC(=O)c1cc(=O)nc2sc(-c3ccccc3)nn12	-0.92	0.37	/	4	/	/	/
COc1cc(-c2nc(S(=O)(=O)c3ccccc3)c(N3CCOCC3)o2)cc(OC)c1OC	-0.21	5.1*	/	-3	11504*	1656	+
N#CCSc1nc2c(cc1C#N)CCCCCC2	-0.94	7.9*	10	4	11156*	1660	+
CCOC(=O)c1cnc(-n2nc(C)cc2C)nc1NC(C)c1ccccc1 (stereo not given)	-0.23	8.3*	4	8	9080*	1572	+
C=CCNC(=S)NNC(=O)C(CCCC)CC(C)(C)O (stereo not given)	0.58	/	/	/	/	/	/
Cc1cccc(C2CC(c3ccc(F)cc3)Nc3nc(N)nn32)c1 (stereo not given)	0.04	4.7*	6	7	11784*	1444	i
CCSC(C)CC1C/C(=N/O)c2c(CC)noc2C1 (stereo not given)	-0.54	5.3*	2	8	8312*	1736	i
O=c1c2ccccc2c2ccccc2c(=O)n1Cc1cccnc1	-0.43	2.8*	6	12	7060	1648	i
C=CCn1c(=S)[nH]c2nc3c(cc2c1=O)CCCC3	15*	6*	9	4	13488*	1592	i
CCOC(=O)Cc1csc(NC(=O)c2cccs2)n1	0.072	-0.26	1	7	/	/	/
c1ccc(-c2nc(NCC3CCCO3)c3ccccc3n2)nc1 (stereo not given)	0.69	/	12	7	/	/	/
CSc1ncc(CNc2cc([N+](=O)[O-])ccc2C)c(N)n1	0.14	/	/	/	/	/	/
COc1ccc([C@@]2(O)c3c(ccc(CC=C(C)C)c3O)NC(=O)[C@@H]2OC)cc1	1.5	/	/	/	/	/	/
O=C(O)C1CC=CCC1C(=O)Nc1ccc2c(c1)OCCO2 (stereo not given)	0.27	/	/	/	/	/	/
Cc1nc2sc3c(c2c(=O)[nH]1)CCC3	-0.47	3.1*	3	2	11308*	1476	i

Screens as filed in PubChem BioAssay.
